# Reference: ChEMBL document CHEMBL3988442, “University of Dundee, Small-Polar-MMV Screening Library” (2021)
# For some of these results: Potency and affinity values are given separately.
# What was measured:
# Parameters in all cases: scale not given: direction of the effect not stated beside the values
# [1] = molecular target: Protein translocase subunit SecA (Escherichia coli (strain K12)) (UniProt P10408); experiment: Assay to Identify E. coli SecA ATPase Inhibitors; type: functional; conditions: 30 µM
# [2] = molecular target: T1, Ubiquitin-activating enzyme e1, putative (Leishmania donovani (strain BPK282A1)) (UniProt E9BSI1); experiment: Leishmania donovani Ubiquitin Activating Enzyme (LdE1); type: functional; conditions: 30 µM
# T1 sequence (whole entry): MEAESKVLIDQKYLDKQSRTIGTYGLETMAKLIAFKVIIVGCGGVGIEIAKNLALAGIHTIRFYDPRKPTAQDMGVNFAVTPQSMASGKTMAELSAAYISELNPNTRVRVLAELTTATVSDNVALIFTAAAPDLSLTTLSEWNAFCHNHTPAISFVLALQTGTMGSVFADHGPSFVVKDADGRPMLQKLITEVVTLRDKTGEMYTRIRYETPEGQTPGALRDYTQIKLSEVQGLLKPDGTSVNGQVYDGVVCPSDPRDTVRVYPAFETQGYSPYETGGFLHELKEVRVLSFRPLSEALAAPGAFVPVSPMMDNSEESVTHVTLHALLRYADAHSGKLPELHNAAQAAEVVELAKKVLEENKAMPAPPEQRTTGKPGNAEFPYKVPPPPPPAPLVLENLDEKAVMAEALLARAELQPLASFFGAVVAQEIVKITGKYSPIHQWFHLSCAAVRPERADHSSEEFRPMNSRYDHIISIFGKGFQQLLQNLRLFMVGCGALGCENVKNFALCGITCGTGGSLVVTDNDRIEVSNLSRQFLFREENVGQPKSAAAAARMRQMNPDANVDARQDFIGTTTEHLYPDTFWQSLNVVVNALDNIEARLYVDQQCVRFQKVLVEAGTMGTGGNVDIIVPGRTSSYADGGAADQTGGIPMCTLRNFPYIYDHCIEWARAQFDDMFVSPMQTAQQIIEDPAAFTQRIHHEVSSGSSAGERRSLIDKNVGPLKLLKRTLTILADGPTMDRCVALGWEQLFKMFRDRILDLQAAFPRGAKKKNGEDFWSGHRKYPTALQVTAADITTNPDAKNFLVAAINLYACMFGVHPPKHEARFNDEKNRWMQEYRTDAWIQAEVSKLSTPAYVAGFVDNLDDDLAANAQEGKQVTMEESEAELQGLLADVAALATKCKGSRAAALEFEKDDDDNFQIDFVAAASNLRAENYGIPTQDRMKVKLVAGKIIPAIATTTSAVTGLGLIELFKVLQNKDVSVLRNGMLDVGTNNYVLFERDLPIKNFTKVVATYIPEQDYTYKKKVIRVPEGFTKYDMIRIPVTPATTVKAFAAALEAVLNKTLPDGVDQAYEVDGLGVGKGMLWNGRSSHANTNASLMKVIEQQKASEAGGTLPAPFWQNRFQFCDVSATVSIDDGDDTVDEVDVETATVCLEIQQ
# [3] = molecular target: AMP-activated protein kinase, AMPK (Homo sapiens) (UniProt P54646+O43741+P54619+Q9UGJ0+Q9Y478+Q13131+Q9UGI9); experiment: AMP-dependent Kinase enzyme assay. An in vitro enzyme assay that detects ADP turnover that is directly proportional to AMPK activity. This uses naive AMPK that is activated during the assay with MK-8722; type: functional; conditions: 30 µM
# [4] = molecular target: Sialic acid-binding Ig-like lectin 9 (Homo sapiens) (UniProt Q9Y336); experiment: Hs-Siglec9 ALPHAscreen SOP 20170721; conditions: 10 µM
# Trypanosoma cruzi = experiment: Trypanosoma cruzi phosphomannomutase and mannose-1-phosphate guanylyltransferase assay; type: functional; conditions: 10 µM
# [5] = molecular target: T2, Arginase-2, mitochondrial (Homo sapiens) (UniProt P78540); experiment: in vitro enzyme assay to detect the production of urea directly proportional to the activity of Arginase II; type: functional; conditions: 33.3 µM; note: in the data most compounds retested in dose-response had high values
# T2 sequence (whole entry): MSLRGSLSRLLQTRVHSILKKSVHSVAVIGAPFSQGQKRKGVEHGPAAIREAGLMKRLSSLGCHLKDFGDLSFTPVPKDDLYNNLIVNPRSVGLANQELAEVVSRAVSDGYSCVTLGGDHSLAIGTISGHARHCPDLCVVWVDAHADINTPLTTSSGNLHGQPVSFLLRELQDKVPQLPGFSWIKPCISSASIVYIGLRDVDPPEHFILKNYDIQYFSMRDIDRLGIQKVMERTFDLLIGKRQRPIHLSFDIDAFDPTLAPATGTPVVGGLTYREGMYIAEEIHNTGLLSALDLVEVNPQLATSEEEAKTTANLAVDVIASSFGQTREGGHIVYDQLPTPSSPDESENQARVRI
# [6] = molecular target: T3, Proteasome subunit beta (Trypanosoma cruzi) (UniProt O96673); experiment: Trypanosoma cruzi proteasome chymotrypsin-like activity (TcProtChymo) assay.; note: in the data most compounds retested in dose-response had high values; type: functional; conditions: 9.37 µM
# T3 sequence (whole entry): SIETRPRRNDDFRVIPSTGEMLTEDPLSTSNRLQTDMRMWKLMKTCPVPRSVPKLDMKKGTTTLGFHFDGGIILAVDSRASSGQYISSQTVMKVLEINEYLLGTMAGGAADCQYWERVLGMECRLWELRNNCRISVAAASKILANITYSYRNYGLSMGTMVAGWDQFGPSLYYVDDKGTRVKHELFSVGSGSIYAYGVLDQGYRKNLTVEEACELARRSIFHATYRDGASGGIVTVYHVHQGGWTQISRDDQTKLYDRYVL
# Homo sapiens = organism: Homo sapiens; experiment: To identify inhibition of the IFN signalling (Jak-Stat) pathway via expression of an eGFP reporter gene under the control of an IFN-stimulated response element (ISRE) containing MxA promoter.; type: functional; conditions: 30 µM
# [7] = molecular target: T4, Tyrosyl-tRNA synthetase, putative (Trypanosoma cruzi (strain CL Brener)) (UniProt Q4DSP6); experiment: Trypanosoma cruzi tyrosyl tRNA synthetase (TcYRS) _High Tyrosine SOP; type: functional; conditions: 30 µM; note: in the data most compounds retested in dose-response had high values
# T4 sequence (whole entry): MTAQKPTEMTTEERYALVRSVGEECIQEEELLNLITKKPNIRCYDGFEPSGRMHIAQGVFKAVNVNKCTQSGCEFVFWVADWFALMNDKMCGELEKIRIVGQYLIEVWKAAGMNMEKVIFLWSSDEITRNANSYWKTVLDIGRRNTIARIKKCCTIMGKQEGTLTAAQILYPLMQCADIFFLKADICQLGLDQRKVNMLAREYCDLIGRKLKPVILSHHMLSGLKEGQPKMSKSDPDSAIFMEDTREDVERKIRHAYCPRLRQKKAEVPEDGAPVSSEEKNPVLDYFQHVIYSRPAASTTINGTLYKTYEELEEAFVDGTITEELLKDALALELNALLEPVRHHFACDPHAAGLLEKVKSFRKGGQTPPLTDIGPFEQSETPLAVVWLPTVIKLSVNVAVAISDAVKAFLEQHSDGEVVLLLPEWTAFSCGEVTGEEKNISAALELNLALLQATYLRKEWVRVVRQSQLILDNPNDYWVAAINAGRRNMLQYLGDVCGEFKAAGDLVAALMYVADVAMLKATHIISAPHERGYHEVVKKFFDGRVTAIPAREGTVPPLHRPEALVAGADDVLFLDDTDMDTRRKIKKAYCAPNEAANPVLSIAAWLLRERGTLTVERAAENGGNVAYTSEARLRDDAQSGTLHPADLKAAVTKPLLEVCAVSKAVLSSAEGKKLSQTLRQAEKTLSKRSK
# [8] = molecular target: T4, Tyrosyl-tRNA synthetase, putative (Trypanosoma cruzi (strain CL Brener)); experiment: Trypanosoma cruzi tyrosyl tRNA synthetase (TcYRS) SOP; type: functional; conditions: 30 µM
# [9] = molecular target: Chromo domain-containing protein 1 (Saccharomyces cerevisiae (strain ATCC 204508 / S288c) (Baker's yeast)) (UniProt P32657); experiment: ScCHD-1 Enzyme Inhibition Assay; type: functional; conditions: 30 µM; note: in the data most compounds retested in dose-response had high values
# Sequence of Chromo domain-containing protein 1 (Saccharomyces cerevisiae (strain ATCC 204508 / S288c) (Baker's yeast)) (P32657 whole entry, the tested form may be a part): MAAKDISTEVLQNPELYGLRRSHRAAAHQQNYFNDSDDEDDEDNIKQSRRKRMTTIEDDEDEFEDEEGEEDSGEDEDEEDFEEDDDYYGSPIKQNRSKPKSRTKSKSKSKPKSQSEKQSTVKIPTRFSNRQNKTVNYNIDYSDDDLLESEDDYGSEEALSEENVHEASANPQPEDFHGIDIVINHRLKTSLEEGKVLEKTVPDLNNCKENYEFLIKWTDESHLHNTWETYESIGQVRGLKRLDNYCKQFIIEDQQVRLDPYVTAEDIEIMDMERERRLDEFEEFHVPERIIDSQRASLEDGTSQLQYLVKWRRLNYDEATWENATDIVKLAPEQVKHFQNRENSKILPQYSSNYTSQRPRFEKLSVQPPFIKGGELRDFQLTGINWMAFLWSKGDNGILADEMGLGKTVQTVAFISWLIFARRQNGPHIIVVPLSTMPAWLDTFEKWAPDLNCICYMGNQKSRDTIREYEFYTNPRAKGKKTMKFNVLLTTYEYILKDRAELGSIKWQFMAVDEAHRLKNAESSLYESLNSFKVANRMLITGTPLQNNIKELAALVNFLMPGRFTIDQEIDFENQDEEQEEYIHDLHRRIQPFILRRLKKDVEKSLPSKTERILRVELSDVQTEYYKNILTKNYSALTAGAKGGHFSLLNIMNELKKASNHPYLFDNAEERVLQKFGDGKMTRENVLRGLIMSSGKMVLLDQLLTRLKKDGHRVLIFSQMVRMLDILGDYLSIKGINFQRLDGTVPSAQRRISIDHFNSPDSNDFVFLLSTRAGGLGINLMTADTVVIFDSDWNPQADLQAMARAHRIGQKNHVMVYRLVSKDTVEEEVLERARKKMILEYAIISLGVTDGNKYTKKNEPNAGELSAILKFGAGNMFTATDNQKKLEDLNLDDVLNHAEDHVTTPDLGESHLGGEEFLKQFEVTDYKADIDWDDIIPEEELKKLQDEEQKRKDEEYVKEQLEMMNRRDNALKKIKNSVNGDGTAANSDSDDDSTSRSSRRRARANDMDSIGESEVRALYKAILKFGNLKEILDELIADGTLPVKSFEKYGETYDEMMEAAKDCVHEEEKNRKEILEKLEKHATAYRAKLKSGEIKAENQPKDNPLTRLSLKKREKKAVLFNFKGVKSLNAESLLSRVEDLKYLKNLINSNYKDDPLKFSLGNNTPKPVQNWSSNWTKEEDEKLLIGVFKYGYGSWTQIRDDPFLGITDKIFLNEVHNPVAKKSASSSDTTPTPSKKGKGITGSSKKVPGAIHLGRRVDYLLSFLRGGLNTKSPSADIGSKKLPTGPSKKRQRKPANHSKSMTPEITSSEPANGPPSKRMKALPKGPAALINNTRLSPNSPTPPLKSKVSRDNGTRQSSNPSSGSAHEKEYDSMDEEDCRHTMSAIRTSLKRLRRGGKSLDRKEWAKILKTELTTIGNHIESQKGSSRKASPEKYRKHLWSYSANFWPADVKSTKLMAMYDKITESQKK
# Sequence of Protein translocase subunit SecA (Escherichia coli (strain K12)) (P10408 whole entry): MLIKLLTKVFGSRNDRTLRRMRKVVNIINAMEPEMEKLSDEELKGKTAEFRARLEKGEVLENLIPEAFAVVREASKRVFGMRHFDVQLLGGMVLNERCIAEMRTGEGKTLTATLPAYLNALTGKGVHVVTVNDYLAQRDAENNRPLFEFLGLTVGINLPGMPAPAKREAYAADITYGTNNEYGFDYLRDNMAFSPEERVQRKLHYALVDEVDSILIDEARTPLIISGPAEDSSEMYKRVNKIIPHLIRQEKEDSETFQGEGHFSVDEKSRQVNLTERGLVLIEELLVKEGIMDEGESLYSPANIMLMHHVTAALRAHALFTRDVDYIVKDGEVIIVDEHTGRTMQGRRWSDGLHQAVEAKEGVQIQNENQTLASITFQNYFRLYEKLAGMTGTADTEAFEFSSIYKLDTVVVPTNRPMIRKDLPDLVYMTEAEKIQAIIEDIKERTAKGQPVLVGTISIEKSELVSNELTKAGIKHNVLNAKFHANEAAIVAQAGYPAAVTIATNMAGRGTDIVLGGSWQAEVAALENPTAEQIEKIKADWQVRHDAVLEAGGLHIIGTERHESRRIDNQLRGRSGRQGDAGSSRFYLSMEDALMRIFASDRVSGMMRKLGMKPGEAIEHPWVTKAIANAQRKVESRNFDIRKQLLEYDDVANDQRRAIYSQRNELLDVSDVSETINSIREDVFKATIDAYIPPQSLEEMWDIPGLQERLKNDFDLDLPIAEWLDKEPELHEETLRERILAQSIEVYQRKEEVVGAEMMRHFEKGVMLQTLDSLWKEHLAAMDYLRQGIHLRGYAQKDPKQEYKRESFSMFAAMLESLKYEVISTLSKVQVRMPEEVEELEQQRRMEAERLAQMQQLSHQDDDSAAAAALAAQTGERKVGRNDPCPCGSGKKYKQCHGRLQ
# Sequence of Sialic acid-binding Ig-like lectin 9 (Homo sapiens) (Q9Y336 whole entry): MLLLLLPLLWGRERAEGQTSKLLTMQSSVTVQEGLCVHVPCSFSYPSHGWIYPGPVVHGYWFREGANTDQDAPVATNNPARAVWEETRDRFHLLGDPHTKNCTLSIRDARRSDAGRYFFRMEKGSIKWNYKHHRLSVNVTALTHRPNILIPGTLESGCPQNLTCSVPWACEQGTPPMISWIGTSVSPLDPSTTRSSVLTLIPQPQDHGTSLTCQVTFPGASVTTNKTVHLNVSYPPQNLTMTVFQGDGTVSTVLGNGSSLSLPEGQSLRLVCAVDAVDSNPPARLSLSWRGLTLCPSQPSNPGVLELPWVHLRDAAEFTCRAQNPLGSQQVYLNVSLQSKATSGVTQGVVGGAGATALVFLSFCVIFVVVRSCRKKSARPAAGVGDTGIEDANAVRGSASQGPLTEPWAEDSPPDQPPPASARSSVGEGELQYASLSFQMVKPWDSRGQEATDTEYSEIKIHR
SMILES,Percent Effect [1],Percent Effect [2],Percent Effect [3],Percent Effect [4],Percent Effect (Trypanosoma cruzi),Percent Effect [5],Percent Effect [6],Percent Effect (Homo sapiens),Percent Effect [7],Percent Effect [8],Percent Effect [9]
O=C(c1ccoc1)N1CC[C@@H]2[C@H]1CCC(=O)N2c1ccccc1,-4.24%,10.7%,10.1%,-2.97%,-1.97%,-1.63%,5.02%,10.8%,9.57%,14.1%,-0.93%
Cn1c(CC2CCS(=O)(=O)C2)nnc1SCCOc1ccccc1F (configuration not stated),-0.675%,2.7%,2.63%,12.8%,2.64%,30.5%,2.15%,-9.3%,-2.15%,6.17%,-9.15%
CC(O)CC(C)(C)CNC(=O)NCc1cccc(-n2ccnc2)c1 (configuration not stated),-3.71%,0%,-1.99%,-7.44%,-2.83%,-2.23%,-2.83%,18.3%,-1.07%,-1.24%,4.12%
FC(F)(F)Cn1ccnc1CN1CCOC(Cn2cccn2)C1 (configuration not stated),-5.79%,6.33%,6.8%,1.11%,-2.36%,-1.5%,1.54%,13.3%,1.04%,15.2%,-6.67%
Cc1cnn(CC2CCCN2C(=O)c2cc(C)no2)c1 (configuration not stated),-7.95%,5.26%,-9.36%,0.94%,-8.12%,0.36%,-4.65%,2.42%,-0.493%,-8.64%,10.5%
CN(C)c1ccc(CN(CCCn2ccnc2)Cc2c[nH]cn2)cc1,-6.31%,17.6%,-10.4%,5.43%,3.16%,-6.26%,12.5%,8.69%,8.6%,19.5%,-30.5%
OC(CN1CCC(c2ccn[nH]2)CC1)c1cccc(F)c1 (configuration not stated),1.18%,12.7%,4.09%,4.6%,-3.49%,6.84%,6.31%,13.5%,5.42%,11.4%,-4.54%
Cc1ccc(-c2nc(CN3CCOC(Cn4cccn4)C3)cs2)o1 (configuration not stated),0.91%,2.7%,-3.73%,5.65%,7.14%,0.476%,12.4%,4.23%,2.65%,9.76%,0.401%
COc1ccc(C(CO)NC(=O)Nc2cccc(C#N)c2)cc1 (configuration not stated),-1.84%,16.2%,-2.87%,19.4%,3.86%,-0.952%,15.3%,8.24%,7.94%,17.1%,-9.96%
O=C(NCCCO)Nc1cccc(Cl)c1F,-3.09%,12.5%,-6.85%,11.1%,4.96%,11%,8.25%,-2.91%,3.16%,5.13%,-4.47%
CC(C)COCC(NC(=O)c1ccccn1)c1ccco1 (configuration not stated),-2.06%,13.5%,-1.56%,0.407%,4.62%,-8.02%,5.04%,5.29%,9.36%,16.1%,-8.79%
CCOC(=O)[C@]12CCCN(Cc3nccs3)C[C@H]1CN(C(C)=O)C2,-1.26%,5.2%,-1.96%,-4.79%,-9.17%,-0.645%,15.7%,7.39%,0%,6.41%,-6.7%
Cc1nc(C)n(CC2CCCN(c3ncnc4c3CCC4)C2)n1 (configuration not stated),-4.39%,0%,0.226%,-3.72%,-4.25%,-2.81%,-2.88%,64.3%,-2.46%,-8.64%,4.82%
Fc1ccccc1CN1C[C@@H](OCc2ccncc2)[C@H]2OCCC[C@H]21,-4.8%,10.4%,6.84%,10.2%,4.62%,-13.8%,5.49%,6.56%,7.53%,16.1%,-1.04%
CCCS(=O)(=O)NC(C)C(=O)NCc1ccc(N2CCCC2)nc1 (configuration not stated),-3.52%,16.2%,-27.4%,-2.65%,-0.66%,-4.01%,12.8%,5.44%,13.3%,13.6%,-7.91%
O=S(=O)(c1cccs1)N1CCCn2cnc(CN3CCCC3)c2C1,-4.49%,10.7%,-0.197%,0.986%,-3.48%,-60.4%,13.8%,7.16%,4.17%,12.5%,-7.45%
O=C(c1cccc2c1OCO2)N1CCCC1c1noc(C2CC2)n1 (configuration not stated),-5.41%,5.06%,-1.36%,-1.04%,10.5%,-3.42%,-2.38%,5%,4.43%,11.4%,-6.85%
